For 9 molecules, outcome, Potency and activity change, negative = inhibition results are on record in PubChem BioAssay (NCATS).

Test [1] in a line: AP1 Signaling Pathway (AID 357; active means well fitted curve in either direction with a large enough effect, not every such curve was filed as active;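 further: ME-180 reporter cells stimulated with EGF at its EC50 level; on the % scale 0 is the no-effect control and ±100 the full control effect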). In a few lines: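 Titration-series screen for positive or negative modulators of EC50 EGF-induced signaling in ME-180 cells carrying an AP-1-driven beta-lactamase reporter. After 5 hours at 37 degrees Celsius, CCF4 460nm/530nm emission ratio gave %Activity; AC50 values derived.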
The target in test [2] is Cytochrome P450 1A2 (Homo sapiens) (UniProt P05177). In words: p450-cyp1a2 (AID 410). Further: potency means the concentration at half of the fitted maximal effect.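 On activity change, negative = inhibition: -100% = full effect of reference inhibitor.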 Put shortly:
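Read-out is luminescence from luciferin produced by CYP1A2 demethylation of Luciferin-ME (100uM, at Km). Detection reagent stopped the 60 min NADPH-dependent reaction; signals were normalized to 57 uM furafylline.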

Test [3] is described as follows: Stat Signaling Pathway (AID 446; active means well fitted curve in either direction with a large enough effect, not every such curve was filed as active;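 further: ME-180 cervical cancer cells given 40 pM IL-6 alongside compound; SIE-controlled beta-lactamase reporter measured as 460/530 nm FRET emission ratio; on the % scale 0 is the no-effect control and ±100 the full control effect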). In a few lines:
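Overnight-plated ME-180 cells bearing a STAT Inducible Element beta-lactamase reporter; 5 h co-exposure to compound and 40 pM IL-6; values normalized to 300 pM IL-6 and 125 nM JAK inhibitor controls.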

The nature of test [4]: NFAT Signaling Pathway (AID 444; active means well fitted curve in either direction with a large enough effect, not every such curve was filed as active;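 further: carbachol stimulus at about its EC50 of 1 µM final; on the % scale 0 is the no-effect control and ±100 the full control effect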). To be noted: Jurkat NFAT-bla M1, carbachol, beta-lactamase ratio, 5 h. In a few lines: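 Jurkat cells carrying an NFAT-driven β-lactamase reporter and co-transfected muscarinic M1 receptor were treated with compound plus carbachol (1 uM final, an EC50 level) for 5 h at 37 °C. CCF4 loading followed for 1 h at RT; 460/530 nm ratio gave %activity.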

Test [5] is described as follows: Cell Viability - BJ (AID 421).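 Further: potency means the concentration at half of the fitted maximal effect; cells exposed to compound for 40 hours at 37 °C before readout.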 The conditions noted are these: BJ fibroblast viability, qHTS. Put shortly:
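Quantitative HTS: ATP depletion in BJ cells after 40 hr compound exposure in complete culture medium, detected with CellTiter-Glo; AC50 from standard Hill fits.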
A general note: Quantitative high-throughput screening tests each substance at several concentrations.

A short description of test [6]: Cell Viability - Hek293 (AID 427;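 active means compounds whose dose-response curve shows a full or clear partial loss of cell viability, called from curve shape rather than a numeric limit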;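 further: potency means the concentration at half of the fitted maximal effect; cells exposed to compound for 40 hours at 37 °C before reading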). To be noted: qHTS. Put shortly:
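AC50 values derive from Hill-modelled concentration-response of ATP-based luminescence, normalized between DMSO-only and 100 uM tamoxifen controls. Cells were exposed in complete culture medium for 40 hr at 37 °C before detection.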

Test [7] in a line: Cell Viability - HepG2 (AID 433).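 Further: potency means the concentration at half of the fitted maximal effect; potency for ATP loss meaning cytotoxicity.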 The conditions noted are these: qHTS. In a few lines: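 Read-out is luciferase-based quantitation of cellular ATP as a measure of viable HepG2 cells after 40 h treatment at 37 °C. Signal decrease is scaled between DMSO-only and 100 uM tamoxifen controls, with AC50 fitted by the Hill equation.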
Test [8] is described as follows: Cell Viability - MRC5 (AID 434).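 Further: potency means the concentration at half of the fitted maximal effect; cells exposed to compound for 40 hours at 37 °C; potency reflects cytotoxicity seen as loss of intracellular ATP.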 The conditions noted are these: MRC5 lung fibroblast viability, qHTS. Put shortly:
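Decrease in intracellular ATP, quantified by luciferase light output, reflects compound toxicity toward MRC5 cells exposed for 40 hr in complete culture medium. Concentration-response curves, scaled between DMSO and 100 uM tamoxifen, gave AC50 values.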

Test [9] can be described thus: Cell Viability - SK-N-SH (AID 435).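 Further: potency means the concentration at half of the fitted maximal effect; compound exposure lasted 40 h at 37 °C.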 The conditions noted are these: SK-N-SH neuroblastoma cell viability qHTS. In a few lines: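 Luminescent ATP signal served as the viability read-out after 40 hours of compound treatment of human neuroblastoma SK-N-SH cells. Concentration-response data, scaled between DMSO and 100 uM tamoxifen, gave AC50 values by standard Hill modeling.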

Test [10] can be described thus: Cell Viability - Jurkat (AID 426;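 active means dose-dependent loss of cell ATP signal giving a full or clear fitted curve, ranked by lower potency value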;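 further: potency means the concentration at half of the fitted maximal effect; cells exposed to compound for 40 hours at 37 °C before ATP read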). To be noted: qHTS. Put shortly:
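Cytotoxicity was scored as loss of cellular ATP, measured by luciferase-based luminescence, in Jurkat clone E6-1 cells after 40 h compound treatment; tamoxifen and doxorubicin served as positive controls.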

Values joined by “and” are separate entries in the source; they are usually repeats but may differ in a detail not shown here. Equal values may be shown once. Inconclusive results are not listed. Values without a mark were called inactive. Active and inactive are the calls of the source. Unless noted, the call rests on the fitted dose curve.

Cytochrome P450 1A2 (Homo sapiens), sequence (P05177 whole entry, looked up): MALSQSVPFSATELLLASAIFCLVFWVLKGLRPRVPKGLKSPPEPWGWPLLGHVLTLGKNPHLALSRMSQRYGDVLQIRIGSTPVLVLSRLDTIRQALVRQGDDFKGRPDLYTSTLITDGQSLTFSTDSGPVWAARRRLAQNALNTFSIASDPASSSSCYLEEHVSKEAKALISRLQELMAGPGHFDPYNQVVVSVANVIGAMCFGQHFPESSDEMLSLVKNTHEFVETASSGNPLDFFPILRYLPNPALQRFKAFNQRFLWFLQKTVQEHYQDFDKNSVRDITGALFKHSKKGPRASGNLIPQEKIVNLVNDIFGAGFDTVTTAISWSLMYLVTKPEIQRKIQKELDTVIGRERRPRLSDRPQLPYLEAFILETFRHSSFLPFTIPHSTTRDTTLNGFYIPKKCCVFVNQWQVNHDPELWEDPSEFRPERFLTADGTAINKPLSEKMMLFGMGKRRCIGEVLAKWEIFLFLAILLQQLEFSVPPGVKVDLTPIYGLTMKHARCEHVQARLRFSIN

Regarding `CCC(=O)O[C@H]1CC[C@H]2[C@@H]3CCC4=CC(=O)CC[C@]4(C)[C@H]3CC[C@]12C`, the result in test [1] and in [3] was inactive. For the same molecule, the Potency result in test [2] was “inactive”.
Consider `CC(C)[N+](C)(CCC(C(N)=O)(c1ccccc1)c1ccccc1)C(C)C`, for which the result in [1] and in test [3] was inactive. Moreover, the Potency result in test [2] is “inactive”.
In the case of `c1ccc2nc(N3CCNCC3)ccc2c1`, the call in [1] and in test [3] was inactive. Moreover, in test [2], the Potency was 1.58 µM (active) and 1.26 µM (active) and 251 nM (active). The figures for the activity change, negative = inhibition in [4] (at 17.2 µM (top of the series)) and in test [4] (at 38 µM (top of the series)) were -7.47% and -5.87%, respectively.
Consider `NC(=O)CN1CCCC1=O`, for which the call in test [1] and in test [3] was inactive. In addition, the Potency result in [2] was “inactive”. The activity change, negative = inhibition in test [4] (at 17.2 µM (top of the series)) is -0.917%; in test [4] (at 38 µM (top of the series)) it was 1.7%.
Turning to `Oc1c(Br)cc(Br)cc1Br`, the Potency in [5], in test [6], in [7], in [8] and in [9] was over 92 µM throughout.
As for `CCCCCCCCCCCC[N+](C)(C)CCOc1ccccc1`, the Potency in [5] was 13.7 µM (active); in test [10] it was 25.2 µM (active); in test [6] it was 29.6 µM (active); in test [7] it was 58.8 µM (active); in test [8], 14.5 µM (active); in [9], 24.5 µM (active).
In the case of `CC[n+]1c(-c2ccccc2)c2cc(N)ccc2c2ccc(N)cc21`, the Potency was 26.8 µM (active) in [10], over 92 µM in test [8] and over 92 µM in [9].
Consider `C[C@@H]1C[C@@H]([C@H](O)CC2CC(=O)NC(=O)C2)C(=O)[C@@H](C)C1`, for which the Potency in [5] was over 92 µM; in test [10], 301 nM (active) and 142 nM (active); in test [6], 129 nM (active) and 167 nM (active); in test [7], over 92 µM; in test [8], over 92 µM; in test [9] it was over 92 µM.
`OC(c1ccccc1)(c1ccccc1)C1CCNCC1`: the call in test [1] and in test [3] was inactive. The Potency result in test [2] is “inactive”.
